In PubChem BioAssay AID1159580 (chemical genetic matrix, 2015):
Among all 5,500 compounds or so, about 2,000 (36%) were called active. Inconclusive results (about 18%) are left out. No stated cut-off is given here; in the data, active means normalized growth mostly below about 0.91 (no sharp cut-off); inconclusive means no clear call, values can overlap the other calls; inactive means mostly above about 0.92. The list shows a part of the results.

Assay: chemical genetic growth profiling, strain panel (AID 1159580);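 further: tested at 20 µM; growth read once vehicle control cultures reached saturation at 30 °C; 1 = growth at the plate median or of vehicle wells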
Details: growth OD
[1] = S. cerevisiae deletion strains, locus YAL013W, strain DEP1, stronger effect = lower value
[2] = S. cerevisiae deletion strains, locus YBR229C, strain ROT2, stronger effect = lower value
[3] = S. cerevisiae deletion strains, locus YDL101C, strain DUN1, stronger effect = lower value
[4] = S. cerevisiae deletion strains, locus YDR150W, strain NUM1, stronger effect = lower value
[5] = S. cerevisiae deletion strains, locus YEL061C, strain CIN8, stronger effect = lower value
[6] = S. cerevisiae deletion strains, locus YGR078C, strain PAC10, stronger effect = lower value
[7] = S. cerevisiae deletion strains, locus YHR030C, strain SLT2, stronger effect = lower value
[8] = S. cerevisiae deletion strains, locus YJR043C, strain POL32, stronger effect = lower value
[9] = S. cerevisiae deletion strains, locus YJR075W, strain HOC1, stronger effect = lower value
[10] = S. cerevisiae deletion strains, locus YLR039C, strain RIC1, stronger effect = lower value
[11] = S. cerevisiae deletion strains, locus YLR262C, strain YPT6, stronger effect = lower value
[12] = S. cerevisiae deletion strains, locus YMR263W, strain SAP30, stronger effect = lower value
[13] = S. cerevisiae deletion strains, locus YMR307W, strain GAS1, stronger effect = lower value
[14] = S. cerevisiae deletion strains, locus YNL128W, strain TEP1, stronger effect = lower value
[15] = S. cerevisiae deletion strains, locus YNL153C, strain GIM3, stronger effect = lower value
[16] = S. cerevisiae deletion strains, locus YNL322C, strain KRE1, stronger effect = lower value
[17] = S. cerevisiae deletion strains, locus YOL006C, strain TOP1, stronger effect = lower value
[18] = S. cerevisiae deletion strains, locus YPL055C, strain LGE1, stronger effect = lower value
[19] = S. cerevisiae deletion strains, locus YPL241C, strain CIN2, stronger effect = lower value
[20] = S. cerevisiae deletion strains, locus YAL040C, strain CLN3, stronger effect = lower value
[21] = S. cerevisiae deletion strains, locus YDR363W, strain ESC2, stronger effect = lower value
[22] = S. cerevisiae deletion strains, locus YER002W, strain NOP16, stronger effect = lower value
[23] = S. cerevisiae deletion strains, locus YNL175C, strain NOP13, stronger effect = lower value
[24] = S. cerevisiae deletion strains, locus YNL197C, strain WHI3, stronger effect = lower value
[25] = S. cerevisiae deletion strains, locus YNL224C, strain SQS1, stronger effect = lower value
[26] = S. cerevisiae deletion strains, locus YOR083W, strain WHI5 (second series), stronger effect = lower value
[27] = S. cerevisiae deletion strains, locus YCL061C, strain MRC1 (second series), stronger effect = lower value

Measured: normalized growth

Cc1cccc(Nc2ccncc2S(=O)(=O)NC(=O)NC(C)C)c1
inactive: [1] 1.01 | S. cerevisiae deletion strains, locus YBR021W, strain FUR4, stronger effect = lower value 1.02 | [2] 1.01 | S. cerevisiae deletion strains, locus YCL029C, strain bik1, stronger effect = lower value 1.02 | S. cerevisiae deletion strains, locus YDL035C, strain GPR1, stronger effect = lower value 1.02 | S. cerevisiae deletion strains, locus YDL074C, strain BRE1, stronger effect = lower value 1.01 | [3] 1.02 | S. cerevisiae deletion strains, locus YDL134C, strain PPH21, stronger effect = lower value 1 | S. cerevisiae deletion strains, locus YDL185W, strain tfp1, stronger effect = lower value 1.02 | S. cerevisiae deletion strains, locus YDL192W, strain arf1, stronger effect = lower value 1.03 | S. cerevisiae deletion strains, locus YDR101C, strain arx1, stronger effect = lower value 1.02 | [4] 1.02 | S. cerevisiae deletion strains, locus YDR162C, strain NBP2, stronger effect = lower value 1.01 | S. cerevisiae deletion strains, locus YDR318W, strain mcm21, stronger effect = lower value 1.03 | S. cerevisiae deletion strains, locus YDR388W, stronger effect = lower value 1.02 | S. cerevisiae deletion strains, locus YDR502C, strain sam2, stronger effect = lower value 1.02 | [5] 1.01 | S. cerevisiae deletion strains, locus YER110C, stronger effect = lower value 1.03 | S. cerevisiae deletion strains, locus YER155C, strain BEM2, stronger effect = lower value 0.999 | S. cerevisiae deletion strains, locus YER167W, strain BCK2, stronger effect = lower value 1.01 | S. cerevisiae deletion strains, locus YGL078C, strain dbp3, stronger effect = lower value 1.02 | S. cerevisiae deletion strains, locus YGL086W, strain mad1, stronger effect = lower value 1.02 | S. cerevisiae deletion strains, locus YGL248W, strain PDE1, stronger effect = lower value 1.01 | [6] 1.05 | S. cerevisiae deletion strains, locus YGR135W, strain pre9, stronger effect = lower value 1.01 | S. cerevisiae deletion strains, locus YGR229C, strain SMI1, stronger effect = lower value 1.04 | S. cerevisiae deletion strains, locus YGR252W, strain gcn5, stronger effect = lower value 1.08 | [7] 1.01 | S. cerevisiae deletion strains, locus YHR079C, strain IRE1 (second series), stronger effect = lower value 1.01 | S. cerevisiae deletion strains, locus YHR094C, strain hxt1, stronger effect = lower value 1.02 | S. cerevisiae deletion strains, locus YHR129C, strain ARP1, stronger effect = lower value 1 | S. cerevisiae deletion strains, locus YHR200W, strain rpn10, stronger effect = lower value 1.03 | S. cerevisiae deletion strains, locus YIL066C, strain RNR3, stronger effect = lower value 1.04 | S. cerevisiae deletion strains, locus YIL125W, strain kgd1, stronger effect = lower value 1.01 | S. cerevisiae deletion strains, locus YIR030C, strain dcg1, stronger effect = lower value 1.02 | S. cerevisiae deletion strains, locus YJL095W, strain BCK1, stronger effect = lower value 1.02 | S. cerevisiae deletion strains, locus YJL134W, strain LCB3, stronger effect = lower value 1.01 | S. cerevisiae deletion strains, locus YJL168C, strain set2, stronger effect = lower value 1.02 | S. cerevisiae deletion strains, locus YJL187C, strain SWE1 (second series), stronger effect = lower value 1.02 | [8] 1.04 | [9] 1.01 | S. cerevisiae deletion strains, locus YKL009W, strain mrt4, stronger effect = lower value 1.01 | S. cerevisiae deletion strains, locus YKL068W, stronger effect = lower value 1.01 | S. cerevisiae deletion strains, locus YKL085W, strain MDH1 (second series), stronger effect = lower value 0.986 | S. cerevisiae deletion strains, locus YKL085W, strain MDH1, stronger effect = lower value 0.986 | S. cerevisiae deletion strains, locus YKL190W, strain CNB1, stronger effect = lower value 1.03 | S. cerevisiae deletion strains, locus YKR001C, strain vps1, stronger effect = lower value 1.03 | [10] 1.04 | S. cerevisiae deletion strains, locus YLR058C, strain SHM2, stronger effect = lower value 1.01 | S. cerevisiae deletion strains, locus YLR102C, strain apc9, stronger effect = lower value 1.02 | [11] 1.03 | S. cerevisiae deletion strains, locus YLR268W, strain sec22, stronger effect = lower value 1.02 | S. cerevisiae deletion strains, locus YLR330W, strain CHS5, stronger effect = lower value 1.01 | S. cerevisiae deletion strains, locus YLR342W, strain FKS1 (second series), stronger effect = lower value 1.06 | S. cerevisiae deletion strains, locus YLR371W, strain rom2, stronger effect = lower value 1.03 | S. cerevisiae deletion strains, locus YLR418C, strain cdc73, stronger effect = lower value 1.01 | S. cerevisiae deletion strains, locus YML016C, strain PPZ1, stronger effect = lower value 1.01 | S. cerevisiae deletion strains, locus YML032C, strain rad52, stronger effect = lower value 1.03 | S. cerevisiae deletion strains, locus YML124C, strain tub3, stronger effect = lower value 1.02 | S. cerevisiae deletion strains, locus YMR078C, strain ctf18, stronger effect = lower value 1.03 | S. cerevisiae deletion strains, locus YMR223W, strain ubp8, stronger effect = lower value 1.03 | [12] 1.02 | [13] 1.05 | S. cerevisiae deletion strains, locus YNL067W, strain RPL9B, stronger effect = lower value 1.01 | [14] 1.02 | [15] 1 | S. cerevisiae deletion strains, locus YNL233W, strain BNI4, stronger effect = lower value 1 | S. cerevisiae deletion strains, locus YNL250W, strain rad50, stronger effect = lower value 1.02 | S. cerevisiae deletion strains, locus YNL271C, strain bni1, stronger effect = lower value 1.02 | S. cerevisiae deletion strains, locus YNL298W, strain CLA4, stronger effect = lower value 1.02 | S. cerevisiae deletion strains, locus YNL307C, strain MCK1, stronger effect = lower value 1.03 | [16] 1.02 | S. cerevisiae deletion strains, locus YNR052C, strain pop2, stronger effect = lower value 1.03 | [17] 1 | S. cerevisiae deletion strains, locus YOL012C, strain htz1 0.913 | S. cerevisiae deletion strains, locus YOL147C, strain pex11, stronger effect = lower value 1.02 | S. cerevisiae deletion strains, locus YOR061W, strain CKA2, stronger effect = lower value 1.01 | S. cerevisiae deletion strains, locus YOR069W, strain VPS5, stronger effect = lower value 1 | S. cerevisiae deletion strains, locus YOR136W, strain idh2, stronger effect = lower value 1.03 | S. cerevisiae deletion strains, locus YOR144C, strain elg1, stronger effect = lower value 1.03 | S. cerevisiae deletion strains, locus YOR184W, strain ser1, stronger effect = lower value 1.03 | S. cerevisiae deletion strains, locus YOR316C, strain cot1, stronger effect = lower value 1.02 | [18] 1.04 | [19] 1.03 | S. cerevisiae deletion strains, locus YPR119W, strain clb2, stronger effect = lower value 1.02 | S. cerevisiae deletion strains, locus YPR141C, strain kar3, stronger effect = lower value 1.02 | S. cerevisiae deletion strains, locus YPR163C, strain tif3, stronger effect = lower value 1.03 | S. cerevisiae deletion strains, locus YPR167C, strain met16, stronger effect = lower value 1.01 | S. cerevisiae deletion strains, strain wtn01, stronger effect = lower value 1 | S. cerevisiae strains, strain wild type, stronger effect = lower value 1.04

CC(=O)OCC1=C(C(=O)O)N2C(=O)C(NC(=O)Cc3cccs3)C2SC1 (centres undefined)
inactive: [1] 1.01 | [20] 0.993 | [21] 1 | [22] 1.03 | [9] 0.995 | [15] 1.03 | [23] 1.01 | [24] 1.05 | [25] 1.03 | [26] 1.05

CN1CCN(c2ccc3ccccc3n2)CC1
inactive: [20] 1.04 | [27] 0.996 | [4] 1 | [21] 0.982 | [22] 1 | [6] 1.01 | [9] 0.982 | [13] 1 | [23] 1.02 | [24] 1 | [25] 1.01 | [16] 0.982 | [26] 1.03 | [18] 0.925 | [19] 0.993

CN1CCN(c2nc3cc(C(F)(F)F)ccc3n3cccc23)CC1
active: [13] 0.867
inactive: [20] 1 | [27] 0.985 | [21] 0.908 | [22] 1.01 | [6] 1.01 | [9] 0.971 | [12] 1 | [14] 1.05 | [15] 0.88 | [24] 1.06 | [25] 1.03 | [16] 0.972 | [26] 0.919

OC1(c2ccc(Cl)cc2)CSc2nc3cc(C(F)(F)F)ccc3n21 (centres undefined)
inactive: [1] 1.03 | [2] 1 | [3] 0.995 | [4] 1.01 | [5] 1.02 | [6] 1 | [7] 1.02 | S. cerevisiae deletion strains, locus YHR087W, strain rtc3, stronger effect = lower value 1.03 | [8] 1.01 | [9] 1 | [10] 1.09 | S. cerevisiae deletion strains, locus YLR058C, strain SHM2 (second series), stronger effect = lower value 1.02 | S. cerevisiae deletion strains, locus YLR085C, strain ARP6, stronger effect = lower value 1.11 | [11] 1.12 | S. cerevisiae deletion strains, locus YML094W, strain GIM5, stronger effect = lower value 1.07 | S. cerevisiae deletion strains, locus YMR219W, strain ESC1, stronger effect = lower value 1.01 | [12] 1.02 | [15] 0.991 | S. cerevisiae deletion strains, locus YNL298W, strain CLA4 (second series), stronger effect = lower value 1.1 | [16] 1.02 | S. cerevisiae deletion strains, locus YNR030W, strain Alg12, stronger effect = lower value 1.09 | [17] 1.08 | [18] 0.998 | [19] 1.04 | S. cerevisiae deletion strains, locus YPR135W, strain CTF4, stronger effect = lower value 1.02
